Laboratory results published in PubChem BioAssay AID687014 (The Scripps Research Institute Molecular Screening Center, 2013).
The campaign covered roughly 370,000 compounds. About 6,800 (1.8%) were called active. The list comes from a sample in which actives are over-represented; it also holds similar structures and randomly drawn compounds. Values without a mark were called inactive.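 How the source made its calls: active means activation above a cutoff set at the mean of all screened compounds plus 3 SD (cut at about 10% in these data); inactive means the rest.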

Test system: Nuclear hormone receptor DAF-12 (Heterodera glycines), GAL4 fusion
Assay: H. glycines DAF-12 receptor agonists, primary screen, cell-based, luminescence, HEK293, GAL4 fusion, UAS-luciferase (AID 687014);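 further: 0% = DMSO wells and 100% = sodium butyrate wells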
Conditions: HEK293 GAL4-hgDAF12 UAS-luciferase reporter, agonist luminescence; at 6.8 µM; active compounds read high; normalized to butyrate control

Q: `CC(C)Cn1c(N2CCN(C(=O)/C=C/c3ccccc3)CC2)nc2ccccc21` was tested. Which activation did it give?
A: -3.13%

Q: Which activation does the source give for `CCN(CC)S(=O)(=O)c1ccc(NC(=O)CN(c2cccc(F)c2)S(C)(=O)=O)cc1` here?
A: -0.33%

Q: `COc1ccc(C=C2CCC3C(CCCC34OCCO4)C2=O)cc1` (stereo not drawn) was tested. Which activation did it give?
A: 2.78%

Q: How did the activation turn out when `COc1ccc(C(=O)N2CCCN(C)CC2)c(OC)c1` was run?
A: -2.22%

Q: With `O=C(Cc1ccccc1)Nc1ccc(C(=O)Nc2ccccc2C(=O)O)cc1` as the compound, how does the activation read?
A: 0.23%

Q: `CS(=O)(=O)N(CC(=O)N1CCOCC1)c1ccc2c3c(cccc13)CC2` was tested. Which activation did it give?
A: 0.28%

Q: For `O=C(Nc1ccc2ccccc2c1)Nc1ccc2snnc2c1`, which activation is on record?
A: 1.18%

Q: For `CC(C)(C)n1nc(C2CC2)c(Br)c1NC(=O)c1ccccc1F`, which activation is on record?
A: -1.55%

Q: How did the activation turn out when `O=C(NCCCn1ccnc1)c1cc(-c2ccccc2)on1` was run?
A: 46% (active)

Q: `COC(=O)[C@]12C[C@H](CC(=O)NCC34CC5CC(CC(C5)C3)C4)C(=O)N(Cc3ccc(Cl)cc3Cl)C1=C[C@H](COCc1ccccc1)O[C@@H]2C` was tested. Which activation did it give?
A: 1.95%

Q: How did the activation turn out when `COc1ccc(N2CCN(C(=S)Nc3ccc(S(N)(=O)=O)cc3)CC2)cc1` was run?
A: -4.74%

Q: With `COc1ccccc1C(=O)N1O[C@]23C=C[C@]14C[C@@H](O)CC[C@]4(C)C2CC[C@]1(C)[C@@H]([C@H](C)/C=C/[C@H](C)C(C)C)CC[C@H]13` (stereo partly drawn) as the compound, how does the activation read?
A: -1.48%

Q: `C=CC1=CCN(S(=O)(=O)C(C)(C)C)[C@@H]1CCO` was tested. Which activation did it give?
A: 1.1%

Q: For `Cc1ccc(S(=O)(=O)NCc2cn3ccsc3n2)c(C)c1`, which activation is on record?
A: -0.36%

Q: With `CC[C@H](NC(=O)[C@H](Cc1ccccc1)NC(=O)[C@H]1O[C@@H](n2cnc3c(=O)[nH]c(N)nc32)[C@H](O)[C@@H]1O)c1ccccc1` as the compound, how does the activation read?
A: -0.43%

Q: How did the activation turn out when `Fc1ccccc1-c1cc2cc3c(cc2cn1)OCO3` was run?
A: 16.3% (active)

Q: How did the activation turn out when `CC(C)CC(=O)N/C(N)=N/c1nc2ccccc2s1` was run?
A: 9.05%

Q: For `CCOC(=O)c1csc(NC(=O)C2CCCN(S(=O)(=O)c3ccc(Cl)s3)C2)n1` (stereo not drawn), which activation is on record?
A: -0.73%

Q: `COc1cccc(-c2nnc(SCCOc3ccc4c(C)cc(=O)oc4c3)o2)c1` was tested. Which activation did it give?
A: -0.66%

Q: `Cc1ccc(OCc2nnc(SC/C=C/c3ccccc3)n2Cc2ccco2)cc1` was tested. Which activation did it give?
A: -2.63%

Q: With `COc1ccc(S(=O)(=O)N2CCCC2CNC(=O)C(=O)NC2CC2)cc1` (stereo not drawn) as the compound, how does the activation read?
A: 0.71%

Q: How did the activation turn out when `CCOC(=O)C1=C(C)c2ccccc2OC1C(=O)OCC` (stereo not drawn) was run?
A: 12.1% (active)

Q: For `CN1CCN(c2ccc(NC(=O)c3ccc4c(c3)OCCO4)cc2Cl)CC1`, which activation is on record?
A: 28.8% (active)

Q: How did the activation turn out when `O=C(O)c1ccc(N/N=C/c2cn(-c3ccccc3)nc2-c2cccs2)cc1` was run?
A: 16.3% (active)

Q: `C/C(=N\NC(=O)C(N)=O)c1ccc2c(c1)OCCO2` was tested. Which activation did it give?
A: 4.44%

Q: Which activation does the source give for `O=C(c1ccc(Cl)cc1)n1cnc2ccccc21` here?
A: 0.03%

Q: `c1coc(CCNc2ncnc3ccc(-c4ccc5c(c4)OCO5)cc23)c1` was tested. Which activation did it give?
A: -2.33%

Q: With `O=C(Nc1cccc(Cl)c1)OC1CC2CC1[C@H]1CCCCN1[C@H]2Cc1ccccc1` (stereo partly drawn) as the compound, how does the activation read?
A: -4.33%

Q: How did the activation turn out when `COc1ccc(C(NC(=O)C2CCN(CCCc3ccccc3)CC2)c2cccs2)cc1` (stereo not drawn) was run?
A: -0.24%

Q: How did the activation turn out when `COc1ccccc1N(CC(=O)N/N=C(\C)c1ccccc1O)S(=O)(=O)c1ccc(C)cc1` was run?
A: -1.9%

Q: How did the activation turn out when `CCOC(=O)N1CCN(S(=O)(=O)c2ccc(C(=O)Nc3ccc(F)cc3F)cc2)CC1` was run?
A: 3.94%

Q: `COc1ccc(CCNC(=O)NS(=O)(=O)c2ccc(C)cc2)cc1OC` was tested. Which activation did it give?
A: -1.2%

Q: Which activation does the source give for `COC(=O)[C@]12C[C@H](CC(=O)NCc3ccccc3)C(=O)N(CCC3=CCCCC3)C1=C[C@H](C(C)C)O[C@@H]2C1CC1` here?
A: 2%

Q: Which activation does the source give for `O=C(CSc1nnc(-c2cccc(Cl)c2)n1Cc1ccco1)Nc1ccc(OCc2ccccc2)cc1` here?
A: -1.62%

Q: With `Nc1nonc1-n1nnc(C(=O)N/N=C/c2ccc(Cl)cc2)c1-c1ccc2c(c1)OCO2` as the compound, how does the activation read?
A: -0.85%

Q: How did the activation turn out when `COCCNC(=O)Cn1cc2c(n1)CCCCC2` was run?
A: 0.5%

Q: With `COc1cccc(N2CCN(CC(=O)N(C)Cc3ccc(F)cc3)CC2)c1` as the compound, how does the activation read?
A: 2.78%

Q: `C[C@@H]1CN([C@H](C)CO)C(=O)CCCn2cc(nn2)CO[C@H]1CN(C)C(=O)Nc1ccc(N2CCCCC2)cc1` was tested. Which activation did it give?
A: 5.88%

Q: `Cc1ccc2oc(C(=O)N3CCN(C)C[C@@H]3C(C)C)c(C)c2c1` was tested. Which activation did it give?
A: 2.43%

Q: For `Cc1cc(NC(=O)c2ccco2)c(=O)n(Cc2c(F)cccc2Cl)c1`, which activation is on record?
A: -0.15%

Q: With `CC1CCN(C(=O)c2ccc3c(=O)n4c(nc3c2)CCCCC4)CC1` as the compound, how does the activation read?
A: 1.69%

Q: `CCOc1ccc2nc(C(=O)N3CCCC(C)C3)sc2c1` (stereo not drawn) was tested. Which activation did it give?
A: 17.9% (active)

Q: How did the activation turn out when `Cc1nc(NC(=O)c2ccc3c(c2)OCCO3)ccc1Br` was run?
A: 7.16%

Q: How did the activation turn out when `COc1ccc(-c2cn3cccnc3n2)cc1` was run?
A: 14.7% (active)

Q: For `COC(=O)C1=C(C)N(Cc2cccc(C(F)(F)F)c2)C(=NCc2ccccc2)NC1c1ccc(Cl)cc1` (stereo not drawn), which activation is on record?
A: 4.18%

Q: For `COc1ccc(-c2ccccc2C2Cc3nnccc3CN2C(=O)Nc2ccccc2)cc1` (stereo not drawn), which activation is on record?
A: -0.36%

Q: `Cc1cc(=O)[nH]c(SCC(=O)Nc2ccc(Cl)cc2C)n1` was tested. Which activation did it give?
A: 1.76%

Q: `Cc1ccn(CC(=O)N2N=C(C(F)F)CC2(O)C(F)F)n1` (stereo not drawn) was tested. Which activation did it give?
A: 1.75%

Q: For `CC(=O)c1ccc(NC(=O)c2sc3nc4n(c(=O)c3c2C)CCCCC4)cc1`, which activation is on record?
A: 6.99%

Q: With `CS(=O)(=O)N1CCc2nc(-c3ccccc3)sc2C1` as the compound, how does the activation read?
A: 15.3% (active)

Q: For `CC(NC(=O)COC(=O)c1ccc2ccccc2n1)c1ccccc1` (stereo not drawn), which activation is on record?
A: 5.11%

Q: How did the activation turn out when `CC(=O)N1Cc2ccccc2CC1C(=O)O` (stereo not drawn) was run?
A: 2.94%

Q: For `N#CC1(Nc2ccc(-c3ccc(Cl)cc3)cc2)CCCC1`, which activation is on record?
A: 13.3% (active)

Q: How did the activation turn out when `Nc1nc2c(ncn2[C@@H]2O[C@H](C(=O)N[C@@H](Cc3ccccc3)C(=O)NCc3ccccc3)[C@@H](O)[C@H]2O)c(=O)[nH]1` was run?
A: -2.72%

Q: With `COc1ccc(Nc2ccc3ccccc3c2)cc1` as the compound, how does the activation read?
A: 18.4% (active)

Q: Which activation does the source give for `COc1cccc(/C=C/C(=O)Nc2ccc3c(c2)OCCO3)c1` here?
A: 16.9% (active)

Q: For `C=CCN1[C@@H](Cc2ccccc2)COc2cccc(N3CCSCC3)c2S1(=O)=O`, which activation is on record?
A: 3.43%

Q: For `C=CCNc1cnn(-c2ccc(C)cc2)c(=O)c1Cl`, which activation is on record?
A: 12.7% (active)

Q: How did the activation turn out when `O=S(=O)(c1ccc(Br)cc1)c1nc(-c2ccccc2)oc1N1CCOCC1` was run?
A: -0.08%

Q: For `COc1cccc(N(CC(=O)NC2CCCC2)C(=O)Cn2nnc(-c3ccc(C)o3)n2)c1`, which activation is on record?
A: 0.01%

Q: For `O=C(c1ccc(C(F)(F)F)cc1)C1CCCN(C(=O)c2csnn2)C1` (stereo not drawn), which activation is on record?
A: -0.18%

Q: Which activation does the source give for `O=C(CSc1nnc(-c2ccccn2)n1-c1ccc(Cl)cc1)Nc1ccccc1-c1ccccc1` here?
A: -5.11%

Q: `Cc1nn(-c2ccc([N+](=O)[O-])cc2)c(N)c1-c1ccccc1` was tested. Which activation did it give?
A: 16.8% (active)

Q: How did the activation turn out when `Cc1cccc(NC(=O)Nc2ccc3c(c2)OCO3)n1` was run?
A: 14.2% (active)

Q: How did the activation turn out when `NS(=O)(=O)c1ccc(CCNC(=O)CNC(=O)Cc2ccccc2)cc1` was run?
A: 0.79%

Q: Which activation does the source give for `Cc1ccccc1C(=O)NC(=S)NC1CC1` here?
A: 0.72%

Q: For `CC(OC(=O)CNC(=O)c1ccco1)C(=O)Nc1ccc(Cl)cn1` (stereo not drawn), which activation is on record?
A: 1.56%

Q: With `Cc1[nH]nc2c1C(c1ccc(Br)cc1)NC2=O` (stereo not drawn) as the compound, how does the activation read?
A: 0.07%

Q: `Cc1nc2nc[nH]n2c(=O)c1C/C=C/c1ccccc1` was tested. Which activation did it give?
A: -0.77%

Q: How did the activation turn out when `C=C(C)C#CC(Cc1ccccc1)NCC1CC1` (stereo not drawn) was run?
A: 1.34%

Q: How did the activation turn out when `Cc1[nH]c2ccccc2c1CC(=O)Nc1ccc(Nc2cccnc2)c(-c2cccc(Cl)c2)c1` was run?
A: -1.25%

Q: Which activation does the source give for `Cc1ccoc1C(=O)Nc1cccc(Oc2ccccc2)c1` here?
A: 11.7% (active)

Q: With `O=C(NN=Cc1ccc2c(c1)CCC2)c1ccccc1O` as the compound, how does the activation read?
A: 14.7% (active)

Q: How did the activation turn out when `CC(=O)Oc1ccc(C)cc1N1C(=O)c2ccc(C(=O)O)cc2C1=O` was run?
A: -2.04%

Q: How did the activation turn out when `Cc1ccc(NC(=O)N2c3ccccc3SC2c2ccco2)c(C)c1` (stereo not drawn) was run?
A: -2.03%

Q: For `O=C(C=CC(=O)Nc1ccc(F)cc1F)Nc1ccc(F)cc1F`, which activation is on record?
A: -0.27%

Q: How did the activation turn out when `O=C1CC[C@@]23CCCN2C(=O)CCC[C@H]3[C@H]1Cc1ccccc1` was run?
A: -4.37%

Q: Which activation does the source give for `CCCCOCC1CN(CCCC)S(=O)(=O)c2c(Oc3ccc(F)cc3)cccc2O1` (stereo not drawn) here?
A: 3.59%

Q: `O=C(NCc1ccco1)c1ccc(NS(=O)(=O)c2cccc([N+](=O)[O-])c2)cc1` was tested. Which activation did it give?
A: 0.98%

Q: With `COc1cccc(CNC(=O)C2CCCN(c3nc4ccccc4o3)C2)c1OC` (stereo not drawn) as the compound, how does the activation read?
A: 1.01%

Q: How did the activation turn out when `CC(C)c1cc(C(N)=O)c(NC(=O)c2cccc(COc3ccc(Br)cc3)c2)s1` was run?
A: 16.6% (active)

Q: Which activation does the source give for `O=C(O)c1cccc(N=NN2CCCCCC2)c1` here?
A: 12.7% (active)

Q: `CC(C)N1CCCCC(NC(=O)C(C)(C)C)C1=O` (stereo not drawn) was tested. Which activation did it give?
A: 0.58%

Q: For `CN1CCN(/N=C/c2ccc(-c3ccc([N+](=O)[O-])cc3)o2)CC1`, which activation is on record?
A: 10.5% (active)

Q: For `O=C(Nc1ccn(Cc2ccccc2)n1)c1cccc(F)c1`, which activation is on record?
A: 20% (active)

Q: How did the activation turn out when `C=CCN1C(=O)[C@@H](CC(=O)NCCCCc2ccccc2)[C@]2(C(=O)OCC)CCCCC/C=C/12` was run?
A: 2.01%

Q: With `O=C(NCCc1ccccc1)c1ccc(NC2=NC3CS(=O)(=O)CC3S2)cc1` (stereo not drawn) as the compound, how does the activation read?
A: -1.54%

Q: How did the activation turn out when `Cc1ccc(Cc2c(-c3ccc(C)cc3)nc3c4ccccc4ccn23)cc1` was run?
A: 0.89%

Q: With `CC1(c2ccc(Cl)cc2)NC(=O)N(CC(=O)c2ccc3c(c2)OCO3)C1=O` (stereo not drawn) as the compound, how does the activation read?
A: -1.6%

Q: How did the activation turn out when `O=C(Oc1ccc(-c2nc(-c3ccccn3)no2)cc1)c1ccccc1` was run?
A: 10.9% (active)

Q: With `CS(=O)(=O)N1CCC(C(=O)N2CCN(c3ccccc3)CC2)CC1` as the compound, how does the activation read?
A: -2.01%

Q: For `COc1ccc(C(C)(NC(C)=O)c2nc(-c3ccc(S(C)(=O)=O)cc3)cs2)cc1` (stereo not drawn), which activation is on record?
A: -0.04%

Q: For `COC(=O)c1ccc(CN2C(=O)[C@]3(OCCC=C[C@H]3C)c3c(Br)cccc32)cc1`, which activation is on record?
A: 4.21%
